Screen size: about 320,000 compounds; about 2,100 (0.66%) were called active. Roughly 53% stayed inconclusive and do not appear here. Calls come from the whole dose curve; as a rule, active = well fitted inhibition curve with a large enough effect in the signal ratio, with a control signal flat (not every such curve was filed as active); inconclusive = small, poorly fitted or top-dose-only effect, or effect the other way, or a change in a side signal; inactive = flat fitted curve, though single readings scatter; the % refers to the signal ratio. Many of the other results were omitted from the sample, so actives are more common in it than they were.
Potency is the fitted concentration of half-maximal effect.

The nature of this experiment: qHTS Assay for Lipid Storage Modulators in Drosophila S3 Cells.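 For cell number change: cells counted by Cell Tracker Red CMTPX staining in the red channel.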 For lipid storage change, negative = inhibition: % is set by controls: 0 for no effect and ±100 for the full control effect. Particulars: BODIPY lipid droplet fluorescence, 18-24 h, cells fed with added oleic acid; cell number change: measured here: cell count max response; series mostly up to 46.1 µM. In outline: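 Drosophila S3 cells got compounds at several concentrations plus oleic acid (400 uM solution). Laser-scanning cytometry with 488 nm excitation read lipid droplets at 500-530 nm and cells at 575-640 nm. Percent activity was relative to 20 uM Triacsin C.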
As for `Cc1ccnc2nc(C(=O)Nc3nccs3)nn12`, the Potency entry was “inactive” and the cell number change was -14.4%.
The matching figures for `Cc1ccc(NC(=O)CC(NC(=O)c2ccccc2Cl)c2ccccc2)nc1` (stereo not drawn): “inactive” and 12.3%.
Consider `COc1ccc(CN(C)S(=O)(=O)c2nnc(NC(=O)c3cccc(F)c3)s2)cc1`, for which the Potency result is “inactive”.
Same read-out and setting: under `O=C(NCC1CCCN1S(=O)(=O)c1ccccc1)C(=O)NC1CC1` (stereo not drawn) stands “inactive”.
For the compound `O=C(NCCO)c1ccccc1O`, the Potency entry is “inactive” and the cell number change was 26.5%.
The matching figures for `CC(CN1CCCC(C(N)=O)C1)c1ccccc1` (stereo not drawn): “inactive” and -8.59%.
For the compound `O=C(Nc1cccc(C(F)(F)F)c1)c1cccnc1N1CCCC1`, the Potency result was “inactive”.
Turning to `CNC(=O)N(C1=NCCCCC1)c1ccc(Br)cc1`, the Potency entry was “inactive” and the cell number change is -6.67%.
As to `CCOc1ccc(S(=O)(=O)NC2CCCCCC2)cc1`, the Potency result was “inactive” and the cell number change is 1.37%.
For the compound `Cc1ccc(NC(=O)CS(=O)CC(=O)N(CC(=O)NC(C)(C)C)c2cccc(C)c2C)cc1` (stereo not drawn), the Potency entry is “inactive” and the cell number change is 1.3%.
For `Cc1ccc(F)c(NC=C2C(=O)OC(C)(C)OC2=O)c1` the same measures were “inactive” and -13.4%.
The matching figures for `CC(C)(C)OC(=O)Cn1c(=O)cnc2ccccc21`: “inactive” and 6.02%.
As for `O=C1Nc2ccc(Cl)cc2C12OCCCO2`, the Potency entry is “inactive” and the cell number change was 13.2%.
With `CC1OC2(OC1C)C(=O)Nc1ccccc12` (stereo not drawn), the Potency entry was “inactive”.
With `Cc1ccc(C)c(/C=C2\CCn3c2nc2cc(C(=O)O)ccc2c3=O)c1`, the Potency entry was “inactive” and the cell number change was determined as 6.53%.
For `COCCNS(=O)(=O)c1ccc(F)c(OC)c1`, the Potency is 20.6 µM (active) and the cell number change is 2.25%.
The matching figures for `CCOC(=O)N1CCN(C(=O)CCSc2ccc(Cl)cc2)CC1`: “inactive” and -8.05%.
Regarding `COc1ccccc1C(=O)Nc1sc2c(c1C(N)=O)CCCC2`, the Potency entry was “inactive” and the cell number change is -22.3%.
For `O=[N+]([O-])c1ccc2c(c1)c1ccccc1n2CCO` the same measures were “inactive” and 0.129%.
As for `COc1ccc(CN2C(=O)c3cccnc3C2=O)cc1S(=O)(=O)NC1CCCCC1C` (stereo not drawn), the Potency result was “inactive” and the cell number change stood at -3.23%.
The matching figures for `COC(=O)c1ccccc1N1CCS(=O)(=O)CC1`: 16.4 µM (active) and -18.8%.
In the case of `CC(=O)N(Cc1ccco1)C1(C(=O)NC2CCCC2)CCCCC1`, the Potency was 14.6 µM (active) and the cell number change is 3.24%.
Turning to `CCOc1ccccc1OCCCC(=O)N1CCN(S(=O)(=O)c2ccc(C)cc2)CC1`, the Potency result is “inactive” and the cell number change is -13.5%.
On to `Cc1cc(Cl)ccc1NC(=S)NCc1ccco1`, for which the Potency result is “inactive” and the cell number change is -9.3%.
For `Cc1c(C(=O)NCc2c(F)cc(F)cc2F)oc2ccc(S(=O)(=O)N3CCOCC3)cc12` the same measures were 2.91 µM (active) and -3.48%.
For `O=C(CSc1nnc(-c2cccnc2)n1CCN1CCCCC1)Nc1cccc(Cl)c1` the same measures were “inactive” and 11.7%.
The matching figures for `O=c1[nH]c2ccccc2n2c(-c3ccncc3)nnc12`: “inactive” and -11.8%.
With `O=C(Nc1ccc(S(=O)(=O)N2CCOCC2)cc1)c1cccc(Br)c1`, the Potency entry was “inactive” and the cell number change is -4.91%.
For `O=C(CCCCCNC(=O)c1ccccc1)N/N=C/c1ccccc1O` the same measures were 9.2 µM (active) and -19.4%.
As to `Cc1cc(C)cc(NC(=O)/C=C/c2ccc([N+](=O)[O-])s2)c1`, the Potency entry is “inactive” and the cell number change is -13.6%.
The matching figures for `COCCn1nnnc1C(c1ccccn1)N1CCN(c2cccc(C)c2C)CC1` (stereo not drawn): “inactive” and 1.34%.
The matching figures for `CCN(C(=O)c1ccc(NC(C)=O)cc1)c1ccccc1`: “inactive” and -17%.
The matching figures for `Cc1[nH]n(-c2ccccc2)c(=O)c1C(=O)c1ccc([N+](=O)[O-])cc1`: “inactive” and 5.62%.
In the case of `COc1cccc(-c2ccc(C#N)c(OC(=O)c3c(Cl)cccc3Cl)n2)c1`, the Potency entry is “inactive” and the cell number change is -22.9%.
The matching figures for `COC(=O)C(C)Sc1n[nH]c(=S)s1` (stereo not drawn): 18.4 µM (active) and 12.5%.
On to `CCCCCCCNC(=O)C1(CC2CC(c3cccc(Br)c3)=NO2)CCN(C(=O)c2cc(OCC)c(OCC)c(OCC)c2)CC1` (stereo not drawn), for which the Potency entry was “inactive” and the cell number change came out at -10.9%.
For `O=C(Nn1c(=O)[nH]c2ccsc2c1=O)c1ccccc1` the same measures were “inactive” and -16.2%.
The matching figures for `CNC(=S)N/N=C/c1cn(Cc2ccc(F)cc2)c2ccccc12`: “inactive” and -3.02%.
For `C/C(=N\Nc1cc(N2CCOCC2)nc(C)n1)c1ccc(F)cc1`, the Potency entry was “inactive” and the cell number change was -23.7%.
Regarding `COc1ccc(NC(=O)COC(=O)Cc2cccs2)cc1OC`, the Potency result was “inactive” and the cell number change was -0.769%.
For `C=CCOc1cccc(C(=O)N2CCCC(CNS(=O)(=O)c3cccs3)C2)c1` (stereo not drawn) the same measures were “inactive” and 11.7%.
The matching figures for `COc1cc2ccccc2cc1C(=O)NC(=S)Nc1cccc(C(=O)O)c1`: “inactive” and 12.5%.
For `CN(C)c1ccc(/C=C2\C(=N)N3C(=NC2=O)Sc2cc(S(C)(=O)=O)ccc23)cc1` the same measures were 5.8 µM (active) and 29.8%.
As for `Cn1c(=O)n(CC(=O)O)c(=O)c2c1nc1n2CCCN1Cc1ccccc1`, the Potency result is “inactive” and the cell number change was 6.57%.
For `CCSc1nnc([C@@H]2CCCN2C(=O)OC(C)(C)C)o1` the same measures were 23.1 µM (active) and 6.53%.
The matching figures for `CC(=O)NNC(=S)NCCc1ccccc1`: “inactive” and 6.47%.
For `Cc1ccccc1C(=O)N1CCCC(N2CCN(Cc3ccc4c(c3)OCO4)CC2)C1` (stereo not drawn), the Potency result was “inactive” and the cell number change was determined as 0.496%.
For `Cc1ccc(NS(=O)(=O)c2ccc(-c3ccc(=O)[nH]n3)o2)c(C)c1` the same measures were “inactive” and 3.54%.
The matching figures for `O=C(c1ccccc1)N1CCN(c2ncnc3c2cnn3-c2ccccc2)CC1`: “inactive” and -7.55%.
For `O=C(Nc1c2c(nn1-c1ccccc1)CS(=O)C2)c1ccco1` (stereo not drawn) the same measures were “inactive” and -4.99%.
On to `Cc1ccc(NC(=O)CSCC(=O)N2CCN(Cc3ccc4c(c3)OCO4)CC2)cc1`, for which the Potency entry is “inactive” and the cell number change worked out at 21.6%.
For `COc1ccc(-n2ncc(C(C)NS(=O)(=O)c3cc(F)ccc3C)c2C)cc1` (stereo not drawn) the same measures were 9.2 µM (active) and -20.2%.
For `CS(=O)(=O)N1CCC(C(=O)Nc2ccc(Cl)c(Cl)c2)CC1` the same measures were “inactive” and -6.77%.
For `O=C(CN1CCN(c2ccc(O)cc2)CC1)Nc1cc(S(=O)(=O)N2CCCCC2)ccc1Cl` the same measures were “inactive” and 21%.
For `N/C(Cc1ccc([N+](=O)[O-])cc1)=N\OC(=O)c1ccc(Br)cc1`, the Potency is 8.2 µM (active) and the cell number change was 0.393%.
Consider `COc1ccc(Nc2nnc(-c3ccc(O)cc3)c3ccccc23)cc1`, for which the Potency entry was “inactive”.
For the compound `CCCc1c(C(=O)N/N=C(/C)c2ccncc2)nnn1-c1nonc1N`, the Potency result is “inactive” and the cell number change is 8.62%.
The matching figures for `CC(C)C(c1nnnn1C1CCCC1)N(C)C1CCCCC1` (stereo not drawn): 5.17 µM (active) and -2.08%.
In the case of `CCOC(=O)c1nc(C)n(-c2ccc(Cl)cc2Cl)n1`, the Potency result was “inactive”.
Take `O=[N+]([O-])c1ccc(N2CCCC2)nc1N1CCCC1`: the Potency entry is “inactive” and the cell number change is 16.9%.
The matching figures for `CC(C)CNC(=O)c1cccc2c1-c1ccccc1C2=O`: “inactive” and 24.1%.
For `CC(C)c1ccccc1NC(=O)c1ccc2ncsc2c1` the same measures were “inactive” and 3.81%.
`CC(=O)Nc1cccc(-c2nc3ccccc3o2)c1`: the Potency entry is “inactive”.
With `O=C(NCCO)C(=O)Nc1cc2c3c(c1)CCN3C(=O)CC2`, the Potency result was “inactive” and the cell number change was -29%.
Regarding `CCOc1cccc(CN2CCC(Oc3ccc(C(=O)NCc4ccccn4)cc3)CC2)c1`, the Potency entry was “inactive”.
Take `O=C1NC(c2ccc(Cl)cc2)Nc2ccccc21` (stereo not drawn): the Potency entry was “inactive” and the cell number change is -23.5%.
For `CCN1c2ccc(S(=O)(=O)N3CCOCC3)cc2N(Cc2ccc(OC)cc2)C1C` (stereo not drawn) the same measures were “inactive” and 13.6%.
For `S=C1NCCOCCOCCOCCNC(=S)N2CCOCCOCCN1CCOCCOCC2` the same measures were “inactive” and -2.24%.
In the case of `CC(C)(O)CC[C@@H](O)[C@](C)(O)[C@H]1CC[C@@]2(O)C3=CC(=O)[C@@H]4C[C@@H](O)[C@@H](O)C[C@]4(C)C3CC[C@]12C` (stereo partly drawn), the Potency result was “inactive” and the cell number change was found to be -13.6%.
The matching figures for `CSc1ccc(CN(C)C(=O)CSCC(=O)Nc2cc(C)on2)cc1`: “inactive” and 13.3%.
The matching figures for `CCn1c(NC(=O)c2cccc(Cn3cc(Cl)cn3)c2)nc2ccccc21`: “inactive” and -10.4%.
The matching figures for `COC(=O)COc1ccc(S(=O)(=O)N2CCc3ccccc3C2)cc1`: 7.31 µM (active) and 22.6%.
On to `COc1ccc(CCNC(=O)C(=O)Nc2nccs2)cc1OC`, for which the Potency result was “inactive”.
Same read-out and setting: the value for `CCOc1ccc(C(C)=O)cc1COc1ccc(-c2nnco2)cc1` was 1.84 µM (active).
For the compound `CCCC(C)c1nnc(NC(=O)C2CCCO2)s1` (stereo not drawn), the Potency entry is “inactive”.
`COc1ccc(NC(=O)C2CCN(S(=O)(=O)c3cccc4cccnc34)CC2)cc1OC`: the Potency entry is “inactive” and the cell number change was -22.5%.
The matching figures for `COc1ccc(C2CC(=O)c3sc(NC(C)=O)nc3C2)cc1` (stereo not drawn): “inactive” and 20.9%.
For `NC(=NCCc1ccccc1)NS(=O)(=O)c1ccccc1` the same measures were “inactive” and 16.5%.
The matching figures for `COc1ccc(CCNC(=O)C(NC(=O)OCc2ccccc2)C(C)C)cc1OC` (stereo not drawn): “inactive” and 2.79%.
In the case of `CN(C)c1ncc(S(=O)(=O)c2ccccc2)c(=O)[nH]1`, the Potency result is “inactive” and the cell number change was 19.4%.
`CC12CC3(C)CC(C)(C1)CC(C(=O)NCC(=O)O)(C2)C3`: the Potency was 1.46 µM (active) and the cell number change is -16.9%.
As to `CCCOc1ccc(N2C(=O)CC(N3CCN(c4ccccc4F)CC3)C2=O)cc1` (stereo not drawn), the Potency result was “inactive” and the cell number change amounted to -7.57%.
Regarding `CCC(C)c1ccc(S(=O)(=O)Nc2cccnc2)cc1` (stereo not drawn), the Potency entry is “inactive” and the cell number change was -23.6%.
In the case of `CCOC(=O)C1=C(C)NC(C)=C(C(=O)OCC)C1C(=O)OCC(=O)NC1(C#N)CCCCC1`, the lipid storage change, negative = inhibition was 18.2% [at 0.0737 µM] (inactive).
`O=C(CCc1c[nH]c2ccccc12)N1CCCCCCC1`: the Potency entry is “inactive” and the cell number change was -19.1%.
`O=C(Nc1ccc2c(c1)OCO2)C1CC(c2ccccc2O)=NO1` (stereo not drawn): the Potency entry is “inactive” and the cell number change was determined as 19.9%.
As for `COc1cc(C(=O)NCCc2ccc(F)cc2)c([N+](=O)[O-])cc1OC`, the Potency entry was “inactive”.
Consider `Cc1ccc(NS(=O)(=O)c2ccc3c(c2)NC(=O)CO3)c(C)c1`, for which the Potency result was “inactive” and the cell number change was -9.44%.
For `O=C(Nc1ccc(CN2CCOCC2)cc1)c1ccc(-c2cccc([N+](=O)[O-])c2)o1` the same measures were 8.2 µM (active) and -29.5%.
In the case of `O=C(NC(Cc1ccccc1)C(=O)O)/C(=C\c1ccc(Cl)cc1)NC(=O)c1ccco1` (stereo not drawn), the Potency was 0.0411 µM (active).
For the compound `O=C(O)CCCC(=O)Nc1nc(-c2ccc(F)cc2)cs1`, the Potency result was “inactive”.
As to `N=C1C(=O)OCC1c1ccccc1NC(=O)c1ccc(F)cc1` (stereo not drawn), the Potency entry is “inactive” and the cell number change was -9.08%.
Turning to `COc1ccc2c(c1OC)C(=O)N1C2SC[C@H]1C(=O)NC1CC1` (stereo partly drawn), the Potency result is “inactive” and the cell number change was -0.291%.
For `CC12CCC(C(=O)NCc3ccccc3)(OC1=O)C2(C)C` (stereo not drawn) the same measures were “inactive” and -20.7%.

(Values after PubChem BioAssay AID2685 (National Center for Advancing Translational Sciences (NCATS), 2010).)
